The full data set covers some 8,800 targets. This sample favours those with a hit. About 0.5% of all pairs of compound and target were hits.
Columns and labels:
Experiment in all cases: log2 fold change, soluble protein after heating vs DMSO (PISA); higher = thermal stabilisation; K562 lysate, 10 uM; active = over 0.2 and 3.5 SD of the protein, either way, in both replicates (recomputed)
[1] = compound: C#Cc1cccc(Nc2ncnc3cc(OCCOC)c(OCCOC)cc23)c1 [erlotinib]
Summary of the method: (§1)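 Log-two fold change in thermal stability relative to solvent controls is reported from duplicates. For each sample, crude K562 extract from dounce-homogenised pellets in PBS pH 7.4 with 1 mM MgCl2, at 1 mg/mL protein, was treated with 10 μM compound for 30 min. Aliquots heated for 3 min across 48°C-58°C were pooled, brought to 0.5% NP-40 at 4°C and cleared at 21,000xg for 90 min. The supernatant was quantified by TMTpro 16plex LC-MS/MS with channel sums equalised.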

[2] = compound: C/C(=N\NC(=O)C1=CC(=CC=C1)S(=O)(=O)N2CCOCC2)/C3=C(C=CC(=C3)Cl)O
Summary of the method: as §1

[3] = compound: C1=CC(=CC=C1C2=NC3=C(N2)C=C(C=C3)C(=O)N)OC4=CC=C(C=C4)Cl
Summary of the method: as §1

[4] = compound: C1=CC2=C(C=CC(=C2)/C=C\3/C(=O)NC(=NCC4=CC=CS4)S3)N=C1
Summary of the method: as §1

[5] = compound: C1=CC2=NC=CN=C2C=C1/C=C/3\C(=O)NC(=O)S3
Summary of the method: as §1

[6] = compound: C1=CC=C(C=C1)C2=NC(=C(N2)C3=CC=NC=C3)C4=CC(=C(C=C4)Cl)O
Summary of the method: as §1

[7] = compound: C1=CC=C2C(=C1)C3=NNC4=CC=CC(=C43)C2=O
Summary of the method: as §1

[8] = compound: C1CCN(C1)C(=O)NC2=CC=CC(=C2)NC3=NC=C(C(=N3)NCCC4=CN=CN4)Br
Summary of the method: as §1

[9] = compound: C1CN(CCC1(CC2=CC=C(C=C2)Cl)N)C3=NC=NC4=C3C=CN4
Summary of the method: as §1

[10] = compound: C1COCCN1CCN2C3=CC=CC=C3N=C2NC(=O)C4=CC(=CC=C4)[N+](=O)[O-] [IRAK-1-4 Inhibitor I]
Summary of the method: as §1

Measured: log2 fold change

RABEPK (UniProt Q7Z6M1)
inactive: [1] -0.01 | [2] 0.014 | [3] 0.012 | [4] 0.004 | [5] 0.032 | [6] 0.007 | [7] -0.024 | [8] -0.03 | [9] -0.032 | [10] 0.014

RFWD3 (UniProt Q6PCD5)
Sequence of UniProt Q6PCD5 (Q6PCD5 whole entry, looked up): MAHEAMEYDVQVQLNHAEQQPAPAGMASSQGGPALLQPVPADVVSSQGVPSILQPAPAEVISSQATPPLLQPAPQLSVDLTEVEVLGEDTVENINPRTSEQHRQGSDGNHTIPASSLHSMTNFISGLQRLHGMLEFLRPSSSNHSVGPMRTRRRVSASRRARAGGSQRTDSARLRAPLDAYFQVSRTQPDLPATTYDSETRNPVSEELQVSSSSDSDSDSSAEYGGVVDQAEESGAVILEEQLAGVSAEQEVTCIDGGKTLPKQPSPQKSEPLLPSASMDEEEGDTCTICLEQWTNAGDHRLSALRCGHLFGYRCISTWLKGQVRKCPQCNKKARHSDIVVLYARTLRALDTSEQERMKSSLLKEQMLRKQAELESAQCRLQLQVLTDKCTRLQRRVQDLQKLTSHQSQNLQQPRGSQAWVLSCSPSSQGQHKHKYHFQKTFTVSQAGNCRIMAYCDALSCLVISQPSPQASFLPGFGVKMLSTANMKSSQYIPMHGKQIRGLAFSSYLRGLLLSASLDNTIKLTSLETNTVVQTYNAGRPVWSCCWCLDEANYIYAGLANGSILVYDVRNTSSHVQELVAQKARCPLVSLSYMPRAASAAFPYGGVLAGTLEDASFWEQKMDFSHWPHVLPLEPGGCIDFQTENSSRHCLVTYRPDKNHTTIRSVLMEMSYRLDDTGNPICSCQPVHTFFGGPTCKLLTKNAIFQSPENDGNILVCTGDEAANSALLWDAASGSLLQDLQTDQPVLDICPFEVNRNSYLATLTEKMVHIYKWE
inactive: [1] -0.12 | [2] 0.005 | [3] 0.048 | [4] -0.061 | [5] 0.062 | [6] 0.029 | [7] -0.039 | [8] -0.086 | [9] 0.053 | [10] 0.054

RAB3IL1 (UniProt E9PK89)
inactive: [1] -0.016 | [2] -0.075 | [3] 0.124 | [4] 0.013 | [5] -0.048 | [6] -0.04 | [7] 0.093 | [8] -0.034 | [9] -0.12 | [10] 0.109

RETREG2 (UniProt Q8NC44)
Sequence of UniProt Q8NC44 (Q8NC44 whole entry, looked up): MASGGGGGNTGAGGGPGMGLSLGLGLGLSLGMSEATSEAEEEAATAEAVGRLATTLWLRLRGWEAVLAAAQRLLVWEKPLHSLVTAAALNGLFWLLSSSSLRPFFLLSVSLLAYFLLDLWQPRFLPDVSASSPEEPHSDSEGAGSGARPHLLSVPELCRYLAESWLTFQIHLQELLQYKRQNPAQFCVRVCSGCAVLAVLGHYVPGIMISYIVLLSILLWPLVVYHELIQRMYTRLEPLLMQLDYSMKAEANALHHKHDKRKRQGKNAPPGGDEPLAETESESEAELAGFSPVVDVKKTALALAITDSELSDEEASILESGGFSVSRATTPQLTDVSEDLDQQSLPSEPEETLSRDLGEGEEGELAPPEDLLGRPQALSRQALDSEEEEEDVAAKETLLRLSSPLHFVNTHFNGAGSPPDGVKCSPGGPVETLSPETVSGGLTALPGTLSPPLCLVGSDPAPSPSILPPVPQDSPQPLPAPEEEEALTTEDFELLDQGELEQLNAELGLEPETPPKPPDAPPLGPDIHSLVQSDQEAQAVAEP
inactive: [1] -0.08 | [2] 0.036 | [3] -0.115 | [4] -0.055 | [5] 0.049 | [6] 0.035 | [7] -0.063 | [8] 0.022 | [9] 0.075 | [10] 0.106

RPLP0P6 (UniProt Q8NHW5)
inactive: [1] -0.003 | [2] -0.069 | [3] -0.034 | [4] 0.026 | [5] -0.05 | [6] 0.009 | [7] 0.03 | [8] 0.024 | [9] 0.004 | [10] 0.008

SAR1B (UniProt Q9Y6B6)
Sequence of UniProt Q9Y6B6 (Q9Y6B6 whole entry, looked up): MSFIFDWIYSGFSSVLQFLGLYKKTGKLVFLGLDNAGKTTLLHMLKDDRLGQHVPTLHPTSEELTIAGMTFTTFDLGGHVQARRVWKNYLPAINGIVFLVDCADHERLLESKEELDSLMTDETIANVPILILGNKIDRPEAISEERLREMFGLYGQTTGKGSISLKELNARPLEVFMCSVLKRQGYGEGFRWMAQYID
inactive: [1] -0.143 | [2] 0.011 | [3] 0.042 | [4] -0.046 | [5] -0.065 | [6] -0.045 | [7] 0.029 | [8] -0.126 | [9] 0.025 | [10] 0.041

RAE1 (UniProt P78406)
Sequence of UniProt P78406 (P78406 whole entry, looked up): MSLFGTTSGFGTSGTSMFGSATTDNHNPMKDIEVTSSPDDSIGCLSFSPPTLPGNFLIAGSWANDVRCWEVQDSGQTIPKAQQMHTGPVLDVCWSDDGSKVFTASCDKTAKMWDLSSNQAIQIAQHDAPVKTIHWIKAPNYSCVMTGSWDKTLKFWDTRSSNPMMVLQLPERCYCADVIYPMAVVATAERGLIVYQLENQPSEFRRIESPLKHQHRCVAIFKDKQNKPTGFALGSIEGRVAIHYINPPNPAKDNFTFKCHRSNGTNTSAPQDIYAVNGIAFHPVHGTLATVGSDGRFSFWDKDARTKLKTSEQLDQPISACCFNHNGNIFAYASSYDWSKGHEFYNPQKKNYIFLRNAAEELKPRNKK
inactive: [1] 0.045 | [2] -0.036 | [3] 0.014 | [4] 0.046 | [5] 0.012 | [6] -0.021 | [7] -0.007 | [8] -0.019 | [9] 0.033 | [10] -0.024

RCOR1 (UniProt Q9UKL0)
inactive: [1] -0.023 | [2] 0.065 | [3] -0.004 | [4] -0.053 | [5] -0.051 | [6] 0.005 | [7] -0.035 | [8] -0.008 | [9] 0.017 | [10] 0.003

RAB8B (UniProt Q92930)
Sequence of UniProt Q92930 (Q92930 whole entry, looked up): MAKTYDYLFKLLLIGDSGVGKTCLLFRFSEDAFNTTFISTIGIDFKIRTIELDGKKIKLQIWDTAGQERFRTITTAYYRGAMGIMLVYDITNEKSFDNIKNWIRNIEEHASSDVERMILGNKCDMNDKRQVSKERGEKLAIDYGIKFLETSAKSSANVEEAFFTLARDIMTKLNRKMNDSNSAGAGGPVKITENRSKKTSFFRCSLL
inactive: [1] 0.013 | [2] -0.042 | [3] 0.049 | [4] 0.113 | [5] 0.004 | [6] 0.034 | [7] 0.125 | [8] 0 | [9] -0.006 | [10] 0.035

RBM42 (UniProt Q9BTD8)
inactive: [1] -0.034 | [2] -0.161 | [3] 0.073 | [4] -0.062 | [5] -0.018 | [6] -0.009 | [7] -0.05 | [8] -0.017 | [9] -0.014 | [10] 0.049

RBBP7 isoform 2 (UniProt Q16576)
inactive: [1] -0.036 | [2] 0.046 | [3] -0.036 | [4] -0.03 | [5] -0.013 | [6] -0.002 | [7] 0.055 | [8] 0.041 | [9] -0.026 | [10] -0.006

RAF1 isoform 2 (UniProt P04049)
inactive: [1] -0.011 | [2] -0.033 | [3] -0.016 | [4] -0.072 | [5] -0.113 | [6] -0.009 | [7] 0.007 | [8] 0.036 | [9] -0.044 | [10] -0.058

REL isoform 2 (UniProt Q04864)
Sequence of UniProt Q04864 (Q04864 whole entry, looked up): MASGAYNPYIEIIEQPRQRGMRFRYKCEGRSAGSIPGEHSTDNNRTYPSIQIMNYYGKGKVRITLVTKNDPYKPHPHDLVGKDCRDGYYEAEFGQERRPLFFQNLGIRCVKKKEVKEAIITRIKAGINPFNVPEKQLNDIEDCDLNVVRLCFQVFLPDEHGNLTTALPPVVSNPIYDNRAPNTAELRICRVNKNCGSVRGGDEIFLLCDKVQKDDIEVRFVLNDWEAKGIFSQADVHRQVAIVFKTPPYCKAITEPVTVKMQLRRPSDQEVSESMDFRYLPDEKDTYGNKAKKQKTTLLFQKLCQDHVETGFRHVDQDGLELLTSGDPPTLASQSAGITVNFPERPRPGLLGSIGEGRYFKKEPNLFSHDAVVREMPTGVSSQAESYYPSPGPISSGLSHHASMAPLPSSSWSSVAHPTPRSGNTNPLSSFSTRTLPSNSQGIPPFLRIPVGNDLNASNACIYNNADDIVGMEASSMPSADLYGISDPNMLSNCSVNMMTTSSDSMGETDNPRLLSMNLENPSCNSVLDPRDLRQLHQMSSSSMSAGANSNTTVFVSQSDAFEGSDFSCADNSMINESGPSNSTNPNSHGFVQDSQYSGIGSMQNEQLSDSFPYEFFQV
inactive: [1] 0.022 | [2] -0.005 | [3] -0.048 | [4] 0.016 | [5] -0.017 | [6] 0.037 | [7] -0.019 | [8] -0.011 | [9] -0.02 | [10] 0.019

RNPS1 (UniProt Q15287)
Sequence of UniProt Q15287 (Q15287 whole entry, looked up): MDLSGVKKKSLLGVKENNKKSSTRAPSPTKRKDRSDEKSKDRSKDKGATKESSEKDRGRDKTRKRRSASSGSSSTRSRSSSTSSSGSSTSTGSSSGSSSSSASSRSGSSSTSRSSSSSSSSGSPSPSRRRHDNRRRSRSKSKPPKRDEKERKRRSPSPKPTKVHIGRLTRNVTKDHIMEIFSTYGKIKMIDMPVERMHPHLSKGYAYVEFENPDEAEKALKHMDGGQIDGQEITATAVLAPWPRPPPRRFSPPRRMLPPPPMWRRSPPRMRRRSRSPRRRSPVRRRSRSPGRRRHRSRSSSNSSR
inactive: [1] -0.008 | [2] -0.105 | [3] 0.025 | [4] -0.151 | [5] -0.005 | [6] -0.006 | [7] 0.027 | [8] -0.016 | [9] -0.073 | [10] 0.023

SEC24D isoform 2 (UniProt O94855)
inactive: [1] 0.016 | [2] 0.04 | [3] 0.012 | [4] 0.008 | [5] 0.032 | [6] 0.022 | [7] 0.001 | [8] -0.013 | [9] 0.004 | [10] -0.002

SERPINI1 (UniProt Q99574)
Sequence of UniProt Q99574 (Q99574 whole entry, looked up): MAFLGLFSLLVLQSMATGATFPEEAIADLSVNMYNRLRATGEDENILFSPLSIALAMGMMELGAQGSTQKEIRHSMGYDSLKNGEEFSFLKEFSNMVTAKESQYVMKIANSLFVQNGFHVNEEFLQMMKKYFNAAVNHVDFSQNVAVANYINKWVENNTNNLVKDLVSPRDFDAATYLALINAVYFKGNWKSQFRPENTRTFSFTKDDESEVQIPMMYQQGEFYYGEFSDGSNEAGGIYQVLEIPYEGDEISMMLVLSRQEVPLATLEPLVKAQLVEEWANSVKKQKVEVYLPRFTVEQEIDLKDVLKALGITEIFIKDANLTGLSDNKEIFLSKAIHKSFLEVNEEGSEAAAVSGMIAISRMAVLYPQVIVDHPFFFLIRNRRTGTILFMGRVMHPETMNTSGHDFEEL
inactive: [1] -0.003 | [2] -0.021 | [3] -0.037 | [4] 0.027 | [5] 0.054 | [6] -0.007 | [7] -0.117 | [8] 0.029 | [9] 0.038 | [10] 0.031

RBSN (UniProt Q9H1K0)
Sequence of UniProt Q9H1K0 (Q9H1K0 whole entry, looked up): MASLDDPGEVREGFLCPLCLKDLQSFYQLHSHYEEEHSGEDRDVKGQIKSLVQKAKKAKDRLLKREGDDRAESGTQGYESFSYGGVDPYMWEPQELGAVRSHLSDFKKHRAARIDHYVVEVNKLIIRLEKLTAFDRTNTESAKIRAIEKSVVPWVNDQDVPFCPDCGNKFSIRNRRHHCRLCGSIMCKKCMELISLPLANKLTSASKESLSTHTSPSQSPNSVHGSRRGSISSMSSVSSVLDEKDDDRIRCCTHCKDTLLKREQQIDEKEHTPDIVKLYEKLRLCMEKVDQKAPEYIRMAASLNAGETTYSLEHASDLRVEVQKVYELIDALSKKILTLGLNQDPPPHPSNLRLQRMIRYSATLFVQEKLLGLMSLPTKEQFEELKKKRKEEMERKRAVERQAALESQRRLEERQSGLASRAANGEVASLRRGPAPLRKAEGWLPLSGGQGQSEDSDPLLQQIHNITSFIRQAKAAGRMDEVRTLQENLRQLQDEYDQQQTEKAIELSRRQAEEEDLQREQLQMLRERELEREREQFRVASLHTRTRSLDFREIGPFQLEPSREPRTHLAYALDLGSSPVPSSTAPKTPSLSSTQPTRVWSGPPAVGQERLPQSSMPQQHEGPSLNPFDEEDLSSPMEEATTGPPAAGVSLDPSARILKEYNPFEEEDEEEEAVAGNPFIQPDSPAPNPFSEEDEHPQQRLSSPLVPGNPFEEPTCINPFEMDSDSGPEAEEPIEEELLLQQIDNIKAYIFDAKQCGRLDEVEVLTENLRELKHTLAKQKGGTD
inactive: [1] -0.067 | [2] -0.215 | [3] 0.004 | [4] -0.014 | [5] -0.004 | [6] 0.005 | [7] 0.043 | [8] 0.015 | [9] 0.063 | [10] 0.025

RPL37A (UniProt P61513)
inactive: [1] -0.012 | [2] -0.067 | [3] -0.006 | [4] -0.011 | [5] -0.03 | [6] 0.03 | [7] 0.064 | [8] 0.039 | [9] -0.035 | [10] -0.023

SEC61G (UniProt P60059)
inactive: [1] 0.065 | [2] -0.196 | [3] -0.111 | [4] 0.032 | [5] 0.043 | [6] 0.032 | [7] -0.126 | [8] -0.096 | [9] 0.065 | [10] 0.083

QRSL1 (UniProt Q9H0R6)
inactive: [1] -0.01 | [2] -0.003 | [3] 0.004 | [4] -0.14 | [5] -0.111 | [6] 0.002 | [7] 0.116 | [8] -0.017 | [9] 0.022 | [10] -0.01

RNF213, A0A0A0MTC1
inactive: [1] 0.041 | [2] 0.004 | [3] 0 | [4] 0.042 | [5] 0.015 | [6] 0.021 | [7] -0.045 | [8] -0.005 | [9] 0.047 | [10] 0.025

RAI14 isoform 2 (UniProt Q9P0K7)
inactive: [1] 0.015 | [2] 0.006 | [3] -0.007 | [4] 0.004 | [5] 0.001 | [6] 0.021 | [7] 0.02 | [8] 0 | [9] -0.018 | [10] -0.028

RANBP2 (UniProt P49792)
inactive: [1] 0.017 | [2] 0.014 | [3] -0.004 | [4] -0.011 | [5] -0.012 | [6] -0.004 | [7] -0.038 | [8] -0.001 | [9] -0.007 | [10] -0.019

RCAN1 (UniProt P53805)
Sequence of UniProt P53805 (P53805 whole entry, looked up): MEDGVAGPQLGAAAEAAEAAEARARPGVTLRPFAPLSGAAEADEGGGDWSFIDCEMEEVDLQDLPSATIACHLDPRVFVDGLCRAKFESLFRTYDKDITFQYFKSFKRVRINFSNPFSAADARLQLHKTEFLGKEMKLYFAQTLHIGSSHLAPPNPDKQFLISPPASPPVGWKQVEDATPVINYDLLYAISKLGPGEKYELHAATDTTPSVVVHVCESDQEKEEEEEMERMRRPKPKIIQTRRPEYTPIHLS
inactive: [1] 0.06 | [2] -0.206 | [3] -0.033 | [4] -0.018 | [5] -0.04 | [6] 0.008 | [7] 0.045 | [8] -0.095 | [9] 0.016 | [10] -0.024

RAB27A (UniProt P51159)
inactive: [1] -0.045 | [2] 0.023 | [3] -0.014 | [4] 0.009 | [5] -0.009 | [6] -0.003 | [7] -0.025 | [8] -0.031 | [9] -0.015 | [10] -0.049

RBMX (UniProt P38159)
inactive: [1] 0 | [2] 0.019 | [3] -0.056 | [4] 0.016 | [5] 0.013 | [6] 0.025 | [7] 0.018 | [8] 0.06 | [9] 0.029 | [10] -0.012

SCCPDH (UniProt Q8NBX0)
Sequence of UniProt Q8NBX0 (Q8NBX0 whole entry, looked up): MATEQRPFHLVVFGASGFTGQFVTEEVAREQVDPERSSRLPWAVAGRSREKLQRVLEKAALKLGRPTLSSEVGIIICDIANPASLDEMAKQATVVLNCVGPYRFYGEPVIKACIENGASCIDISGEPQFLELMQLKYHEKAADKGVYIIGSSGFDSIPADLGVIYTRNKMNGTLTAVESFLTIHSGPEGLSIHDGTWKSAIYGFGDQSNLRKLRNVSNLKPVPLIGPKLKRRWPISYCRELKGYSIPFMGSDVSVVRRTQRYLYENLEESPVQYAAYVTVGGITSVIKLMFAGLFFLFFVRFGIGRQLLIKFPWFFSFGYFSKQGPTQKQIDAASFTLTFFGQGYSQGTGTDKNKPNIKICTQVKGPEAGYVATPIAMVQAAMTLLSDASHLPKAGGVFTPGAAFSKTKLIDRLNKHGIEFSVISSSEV
inactive: [1] -0.213 | [2] -0.055 | [3] -0.027 | [4] 0.083 | [5] -0.243 | [6] 0.052 | [7] 0.185 | [8] -0.03 | [9] 0.026 | [10] 0.016

SEH1L isoform 1 (UniProt Q96EE3)
inactive: [1] -0.008 | [2] 0.082 | [3] -0.001 | [4] -0.023 | [5] 0.014 | [6] -0.015 | [7] -0.012 | [8] -0.025 | [9] 0.026 | [10] 0.031

RPL8 (UniProt P62917)
inactive: [1] 0.001 | [2] -0.307 | [3] -0.024 | [4] -0.025 | [5] -0.026 | [6] 0.007 | [7] 0.109 | [8] 0.019 | [9] -0.085 | [10] -0.005
